# In paper PMC7862700, “An all-to-all approach to the identification of sequence-specific readers for epigenetic DNA modifications on cytosine”:
# Legend:
# Test in all cases: DAPPL (digital affinity profiling via proximity ligation, sequencing); 10 mM Tris-HCl pH 7.5, 50 mM NaCl, 1 mM DTT, 4% glycerol, room temperature, 30 min; GST-TFs on glutathione beads, 16-mer random dsDNA library, 0.1% formaldehyde crosslink after washing; high values mean tight binding
# Conditions in all cases: protein: recombinant; tags: N-terminal GST; dsDNA, one strand shown
# ETV1 = ETV1 (Homo sapiens, UniProt P50549 1-477)
# How it was run: (§1)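 Pools were built from human transcription factors expressed in yeast as GST fusions, captured on glutathione beads and DNA-barcoded, along with a tag-only sample. Incubation with 200 nmole of a 16-mer random double-stranded DNA library lasted 30 min at room temperature in Tris/NaCl/DTT/glycerol buffer, and was followed by washing, 0.1% formaldehyde crosslinking, proximity ligation, PCR amplification and Illumina NextSeq500 sequencing. Binding signal is the quotient of each hexamer's read frequency for a factor and its frequency for the tag-only sample.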
# ERF = molecular target: T1, ERF (Homo sapiens, UniProt P50548 1-548)
# T1 sequence: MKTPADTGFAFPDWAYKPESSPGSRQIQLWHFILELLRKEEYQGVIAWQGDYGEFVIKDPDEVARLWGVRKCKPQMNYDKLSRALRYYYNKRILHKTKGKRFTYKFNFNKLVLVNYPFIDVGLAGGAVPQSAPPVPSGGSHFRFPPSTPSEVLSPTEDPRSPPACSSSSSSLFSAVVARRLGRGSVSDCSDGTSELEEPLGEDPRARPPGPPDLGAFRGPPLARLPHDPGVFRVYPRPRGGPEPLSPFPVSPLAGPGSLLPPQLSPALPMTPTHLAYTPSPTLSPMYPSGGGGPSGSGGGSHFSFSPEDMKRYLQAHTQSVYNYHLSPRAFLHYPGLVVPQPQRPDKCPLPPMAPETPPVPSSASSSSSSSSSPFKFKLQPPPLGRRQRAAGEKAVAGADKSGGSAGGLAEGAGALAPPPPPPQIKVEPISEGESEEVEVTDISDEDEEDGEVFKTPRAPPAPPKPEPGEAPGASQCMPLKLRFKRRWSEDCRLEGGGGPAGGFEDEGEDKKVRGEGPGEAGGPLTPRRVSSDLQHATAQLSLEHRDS
# How it was run: as §1
# ETV3L = molecular target: T2, ETV3L (Homo sapiens, UniProt Q6ZN32 1-361)
# T2 sequence: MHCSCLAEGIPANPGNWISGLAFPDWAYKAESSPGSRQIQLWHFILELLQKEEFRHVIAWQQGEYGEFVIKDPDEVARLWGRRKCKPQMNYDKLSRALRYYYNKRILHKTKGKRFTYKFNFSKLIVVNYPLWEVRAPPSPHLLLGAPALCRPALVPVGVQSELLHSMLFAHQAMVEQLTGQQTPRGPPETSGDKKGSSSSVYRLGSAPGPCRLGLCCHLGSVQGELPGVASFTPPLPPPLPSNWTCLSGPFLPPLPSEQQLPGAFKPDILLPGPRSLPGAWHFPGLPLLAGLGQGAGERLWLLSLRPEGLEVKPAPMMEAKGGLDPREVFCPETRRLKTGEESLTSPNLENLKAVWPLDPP
# How it was run: as §1
# ETS2 = molecular target: T3, ETS2 (Homo sapiens, UniProt P15036 1-469)
# T3 sequence: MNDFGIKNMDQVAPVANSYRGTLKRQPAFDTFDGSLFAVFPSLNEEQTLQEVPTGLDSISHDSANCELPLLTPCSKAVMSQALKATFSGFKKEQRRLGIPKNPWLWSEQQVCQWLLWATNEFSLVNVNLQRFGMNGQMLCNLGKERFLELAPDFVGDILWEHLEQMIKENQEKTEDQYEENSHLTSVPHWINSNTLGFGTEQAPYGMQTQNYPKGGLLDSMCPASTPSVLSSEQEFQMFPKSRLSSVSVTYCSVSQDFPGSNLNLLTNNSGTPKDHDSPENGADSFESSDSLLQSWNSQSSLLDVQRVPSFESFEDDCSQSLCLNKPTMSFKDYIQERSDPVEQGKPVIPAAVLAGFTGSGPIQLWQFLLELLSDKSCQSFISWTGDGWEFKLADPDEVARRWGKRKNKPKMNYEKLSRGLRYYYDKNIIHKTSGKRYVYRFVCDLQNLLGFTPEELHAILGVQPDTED
# How it was run: as §1
# SPDEF = molecular target: T4, SPDEF (Homo sapiens, UniProt O95238 1-335)
# T4 sequence: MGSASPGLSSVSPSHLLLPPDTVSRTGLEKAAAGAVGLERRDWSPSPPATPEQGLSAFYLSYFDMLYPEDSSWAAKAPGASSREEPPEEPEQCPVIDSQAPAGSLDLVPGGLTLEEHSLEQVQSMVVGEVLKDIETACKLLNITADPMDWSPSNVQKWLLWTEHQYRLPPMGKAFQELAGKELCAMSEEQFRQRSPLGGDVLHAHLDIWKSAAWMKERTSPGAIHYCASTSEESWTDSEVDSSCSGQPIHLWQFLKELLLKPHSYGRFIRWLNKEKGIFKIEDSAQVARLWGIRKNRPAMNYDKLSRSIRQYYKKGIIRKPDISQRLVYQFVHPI
# How it was run: as §1
# ETV7 = molecular target: T5, ETV7 (Homo sapiens, UniProt Q9Y603 1-341)
# T5 sequence: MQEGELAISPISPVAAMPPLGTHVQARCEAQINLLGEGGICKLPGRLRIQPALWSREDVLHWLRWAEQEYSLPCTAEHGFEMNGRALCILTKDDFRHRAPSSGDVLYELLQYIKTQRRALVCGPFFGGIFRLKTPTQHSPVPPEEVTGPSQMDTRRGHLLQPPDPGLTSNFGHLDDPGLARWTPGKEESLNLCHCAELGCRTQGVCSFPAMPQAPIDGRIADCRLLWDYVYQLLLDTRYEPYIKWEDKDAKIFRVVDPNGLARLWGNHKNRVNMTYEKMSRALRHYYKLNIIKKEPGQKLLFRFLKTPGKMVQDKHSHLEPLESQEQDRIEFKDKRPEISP
# How it was run: as §1
# ELF5 = molecular target: T6, ELF5 (Homo sapiens, UniProt Q9UKW6-2 1-255)
# T6 sequence: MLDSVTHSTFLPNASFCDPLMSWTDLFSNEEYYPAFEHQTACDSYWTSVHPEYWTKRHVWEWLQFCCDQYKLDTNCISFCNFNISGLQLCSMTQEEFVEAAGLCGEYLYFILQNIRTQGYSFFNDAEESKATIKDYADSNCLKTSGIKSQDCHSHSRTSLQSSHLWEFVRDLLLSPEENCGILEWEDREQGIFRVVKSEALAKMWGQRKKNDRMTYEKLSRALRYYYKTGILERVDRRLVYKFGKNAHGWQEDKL
# How it was run: as §1
# ETV3 = molecular target: T7, ETV3 (Homo sapiens, UniProt P41162-2 1-143)
# T7 sequence: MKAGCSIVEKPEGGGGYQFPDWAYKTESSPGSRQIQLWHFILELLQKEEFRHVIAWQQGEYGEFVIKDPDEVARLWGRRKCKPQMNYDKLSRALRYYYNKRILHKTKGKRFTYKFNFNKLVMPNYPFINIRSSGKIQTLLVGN
# How it was run: as §1
# ETV6 = ETV6 (Homo sapiens, UniProt P41212 1-452)
# How it was run: as §1
# Chain of ETV1 (P50549 whole entry, the tested form may be a part): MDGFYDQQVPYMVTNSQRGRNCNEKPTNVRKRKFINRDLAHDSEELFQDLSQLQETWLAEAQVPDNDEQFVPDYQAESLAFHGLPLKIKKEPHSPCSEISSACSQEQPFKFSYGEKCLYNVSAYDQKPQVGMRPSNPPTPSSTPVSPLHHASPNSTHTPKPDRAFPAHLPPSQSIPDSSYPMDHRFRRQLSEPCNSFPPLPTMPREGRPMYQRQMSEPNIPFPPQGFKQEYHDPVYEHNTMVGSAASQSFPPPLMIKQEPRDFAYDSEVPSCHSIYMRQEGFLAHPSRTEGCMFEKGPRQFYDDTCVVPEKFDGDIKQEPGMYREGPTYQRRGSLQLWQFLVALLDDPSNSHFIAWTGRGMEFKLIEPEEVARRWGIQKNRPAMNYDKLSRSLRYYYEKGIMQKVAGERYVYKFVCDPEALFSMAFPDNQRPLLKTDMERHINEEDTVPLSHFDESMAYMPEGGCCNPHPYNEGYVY
# Chain of ETV6 (P41212 whole entry): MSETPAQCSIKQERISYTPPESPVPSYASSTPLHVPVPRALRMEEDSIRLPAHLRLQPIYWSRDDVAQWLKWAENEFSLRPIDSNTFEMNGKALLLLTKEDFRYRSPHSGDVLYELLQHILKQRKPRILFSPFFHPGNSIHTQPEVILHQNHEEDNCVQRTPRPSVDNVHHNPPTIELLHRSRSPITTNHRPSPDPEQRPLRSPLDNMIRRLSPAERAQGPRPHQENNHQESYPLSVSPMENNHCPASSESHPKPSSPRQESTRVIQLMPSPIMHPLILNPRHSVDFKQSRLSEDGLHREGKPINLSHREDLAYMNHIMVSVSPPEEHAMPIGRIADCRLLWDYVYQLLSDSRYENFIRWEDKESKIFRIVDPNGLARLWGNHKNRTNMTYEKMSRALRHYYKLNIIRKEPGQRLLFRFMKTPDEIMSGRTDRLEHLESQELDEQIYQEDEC
sequence,measurement,setting,value
GGCTTC,binding signal,ETV1,"1.6 fold enrichment (6-mer frequency, TF over GST control)"
same,binding signal,ERF,"1.7 fold enrichment (6-mer frequency, TF over GST control)"
same,binding signal,ETV3L,"1.61 fold enrichment (6-mer frequency, TF over GST control)"
same,binding signal,ETS2,"1.7 fold enrichment (6-mer frequency, TF over GST control)"
same,binding signal,SPDEF,"1.6 fold enrichment (6-mer frequency, TF over GST control)"
same,binding signal,ETV7,"1.54 fold enrichment (6-mer frequency, TF over GST control)"
same,binding signal,ELF5,"1.81 fold enrichment (6-mer frequency, TF over GST control)"
same,binding signal,ETV3,"1.65 fold enrichment (6-mer frequency, TF over GST control)"
same,binding signal,ETV6,"1.85 fold enrichment (6-mer frequency, TF over GST control)"
